Assay results published in ChEMBL document CHEMBL3433997, “St. Jude Leishmania screening dataset” (2016).

Legend:
Format in all cases: functional
[1] = biological target: Solute carrier family 2, facilitated glucose transporter member 1 (Homo sapiens) (UniProt P11166); experiment: ST_JUDE_LEISH: Cytotoxicity at 2uM final concentration against transgenic Leishmania Mexicana promastigotes LmGLUT1 that are glucose transport deficient and complemented with the human glucose transporter GLUT1. Activity is measured by DNA content using SYBR green in vitro
Chain of Solute carrier family 2, facilitated glucose transporter member 1 (Homo sapiens) (P11166 whole entry): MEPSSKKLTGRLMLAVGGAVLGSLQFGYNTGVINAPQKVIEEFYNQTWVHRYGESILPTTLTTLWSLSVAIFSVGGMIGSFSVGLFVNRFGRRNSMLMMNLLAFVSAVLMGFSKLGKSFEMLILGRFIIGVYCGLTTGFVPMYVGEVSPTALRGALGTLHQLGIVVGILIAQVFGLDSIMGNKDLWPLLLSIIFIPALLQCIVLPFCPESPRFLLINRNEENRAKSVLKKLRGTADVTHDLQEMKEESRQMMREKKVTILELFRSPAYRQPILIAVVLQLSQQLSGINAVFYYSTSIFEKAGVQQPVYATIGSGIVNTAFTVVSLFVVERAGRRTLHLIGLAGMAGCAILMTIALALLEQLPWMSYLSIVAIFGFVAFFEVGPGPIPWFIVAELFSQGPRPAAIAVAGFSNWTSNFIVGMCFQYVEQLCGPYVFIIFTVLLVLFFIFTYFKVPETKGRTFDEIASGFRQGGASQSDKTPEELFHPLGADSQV

[2] = biological target: Hexose transporter 1 (Plasmodium falciparum) (UniProt O97467); experiment: ST_JUDE_LEISH: Cytotoxicity at 2uM final concentration against transgenic Leishmania Mexicana promastigotes LmPfHT that are glucose transport deficient and complemented with the Plasmodium falciparum hexose transporter. Activity is measured by DNA content using SYBR green in vitro
[3] = biological target: Glucose transporter (Leishmania mexicana) (UniProt O61059); experiment: ST_JUDE_LEISH: Cytotoxicity at 2uM final concentration against transgenic Leishmania Mexicana promastigotes LmGT2 that are glucose transport deficient and complemented with the L. Mexicana glucose transporter 2. Activity is measured by DNA content using SYBR green in vitro

## N[C@@H](CCNCc1ccc(-c2cccnc2)cc1)Cc1ccc(F)c(F)c1
[1]
  inhibition: 0.43%
[2]
  inhibition: 0.41%
[3]
  inhibition: 0.4%

## COc1ccc2nccc([C@@H](O)CN3CCC(NC(=O)C(c4cccs4)N4CCN(c5ccc(F)cc5)CC4)CC3)c2c1 (some centres undefined)
[1]
  inhibition: 5%
[2]
  inhibition: 3.71%
[3]
  inhibition: 4.65%

## O=C(Nc1ccc(N2CCN(Cc3ccccc3Cl)CC2)cc1)c1ccc([N+](=O)[O-])o1
[1]
  inhibition: 71.5%
[2]
  inhibition: 51.2%
[3]
  inhibition: 11.1%

## O=C(Nc1ccc(CN2CCOCC2)cc1)c1ccc(-c2cc(Cl)ccc2Cl)o1
[1]
  inhibition: 11%
[2]
  inhibition: 8.63%
[3]
  inhibition: 7.99%

## O=C(NC1CCN(Cc2ccccc2)CC1)c1ccc(CNC2CCN(Cc3ccccc3)CC2)cc1
[1]
  inhibition: 4.84%
[2]
  inhibition: 3.94%
[3]
  inhibition: 4.42%

## CCN(CC)CCN(Cc1ccc(-c2ccc(C(F)(F)F)cc2)cc1)C(=O)Cn1c(CCc2cccc(F)c2F)cc(=O)c2c1CCCC2
[1]
  inhibition: 11.6%
[2]
  inhibition: 12.3%
[3]
  inhibition: 9.85%

## CCN(CCCN1CCCCC1)c1cc(C)nc(Nc2ccc3c(c2)CCC3)n1
[1]
  inhibition: -1.26%
[2]
  inhibition: 1.07%
[3]
  inhibition: 0.58%

## Cc1[nH]c(C)c(-c2ccc(Oc3ccc(Cl)cc3)cc2)c(=O)c1Br
[1]
  inhibition: -0.61%
[2]
  inhibition: 0.25%
[3]
  inhibition: -0.13%

## OC(c1cccc2ccccc12)C1CN(CCc2ccccc2)CCC1(O)c1ccccc1 (centres undefined)
[1]
  inhibition: 9.92%
[2]
  inhibition: 11.8%
[3]
  inhibition: 3.51%

## Cc1c(CN2CCCCC2)cccc1OCCCNc1nc(NCCc2ccc(O)cc2)nc(N2CCNCC2)n1
[1]
  inhibition: 5.55%
[2]
  inhibition: 2.95%
[3]
  inhibition: 5.43%

## O=C(/C=C/c1ccccc1O)N1CCC(CCN2CCC(c3c[nH]c4ccccc34)CC2)CC1
[1]
  inhibition: -5.26%
[2]
  inhibition: -3.35%
[3]
  inhibition: -2.57%

## COc1ccc(C=NN=c2cc(C)[nH]c3ccccc23)c(OC)c1
[1]
  inhibition: 54.4%
[2]
  inhibition: 66%
[3]
  inhibition: 55.3%

## CC[C@H](NC(=O)c1c(CC2CCN(CC(C)=O)CC2)c(-c2ccccc2)nc2ccccc12)c1ccccc1
[1]
  inhibition: 2.8%
[2]
  inhibition: 3.28%
[3]
  inhibition: 0.03%

## CCCCOC(=O)[C@H](CCC)NC(=O)c1ccc(NS(=O)(=O)c2ccc3nc(N)[nH]c(=O)c3c2)cc1
[1]
  inhibition: 0.2%
[2]
  inhibition: -1.82%
[3]
  inhibition: 0.77%

## COc1cc(C(=O)N2CCC(CCN3CCC4(CC3)CN(S(C)(=O)=O)c3ccccc34)CC2Cc2ccc(Cl)c(Cl)c2)cc(OC)c1OC (centres undefined)
[1]
  inhibition: 3.23%
[2]
  inhibition: 4.25%
[3]
  inhibition: 3.27%

## C=CCNC(=O)C(C)c1ccc2cc(OC)ccc2c1 (centres undefined)
[1]
  inhibition: 0.71%
[2]
  inhibition: 0.77%
[3]
  inhibition: -0.06%

## Cc1cccc2nc(-c3ccc(-c4ccc(CN5CCCC(N)C5)cc4)cc3)[nH]c12 (centres undefined)
[1]
  inhibition: 8.17%
[2]
  inhibition: 11%
[3]
  inhibition: 2.6%

## COc1cccc2c(O)c(CNC3CCCCC3)ccc12
[1]
  inhibition: -0.95%
[2]
  inhibition: -0.26%
[3]
  inhibition: 1.11%

## O=C(Nc1ccc(Cl)cc1)c1cccc(CN2CCCN(Cc3cccc(O)c3)CC2)c1
[1]
  inhibition: -0.2%
[2]
  inhibition: -0.04%
[3]
  inhibition: 0.01%

## CN(C)c1ccc(CN2CCC(CNC(=O)c3cc(-c4cccc(C(F)(F)F)c4)cs3)C2)cc1 (centres undefined)
[1]
  inhibition: 2.15%
[2]
  inhibition: 1.34%
[3]
  inhibition: 1.72%

## O=C(COc1ccc(C(=O)c2ccccc2)cc1)Nc1nccs1
[1]
  inhibition: 0.24%
[2]
  inhibition: 0.43%
[3]
  inhibition: -3.28%

## Nc1ncc(-c2cccc(F)c2)cc1-c1nc2cc(F)ccc2[nH]1
[1]
  inhibition: 4.17%
[2]
  inhibition: 11.1%
[3]
  inhibition: 6.56%

## O=C(Nc1nc(-c2ccccn2)cs1)c1ccc(S(=O)(=O)N2CCc3ccccc32)cc1
[1]
  inhibition: 9.61%
[2]
  inhibition: 15.1%
[3]
  inhibition: 2.63%

## COc1ccc(NC(=O)Nc2cccc(-c3cccc(-c4nc5ccccc5[nH]4)c3)c2)cc1
[1]
  inhibition: -1.96%
[2]
  inhibition: -0.16%
[3]
  inhibition: -1.98%

## COCCNCc1cccc(-c2ccc3c(Nc4ccc(F)cc4Cl)ccnc3c2)c1
[1]
  inhibition: -1.97%
[2]
  inhibition: 2.48%
[3]
  inhibition: 0.78%

## OC1(C(F)(F)F)CC(c2ccccc2)=NN1c1nncc(-c2ccccc2)n1 (centres undefined)
[1]
  inhibition: 0.8%
[2]
  inhibition: 0.53%
[3]
  inhibition: 1.18%

## Cc1ccc(O)c(Nc2c3c(c(C#N)c4nc5ccccc5n24)CCC3)c1
[1]
  inhibition: 2.48%
[2]
  inhibition: 1.2%
[3]
  inhibition: -0.54%

## O=C(N[C@@H](Cc1ccccc1)[C@H](O)CNC1CCOCC1)c1cc(C2CCCC2)cc(N2CCCCS2(=O)=O)c1
[1]
  inhibition: 3.67%
[2]
  inhibition: 3.81%
[3]
  inhibition: 4.01%

## CN(C)C(CNC(=O)c1cc(-c2ccncc2)c(-c2ccc(Cl)c(O)c2)o1)c1ccccc1 (centres undefined)
[1]
  inhibition: 1.95%
[2]
  inhibition: 1.6%
[3]
  inhibition: 8.87%

## O=C(n1c(-c2cc3ccccc3n2C(=O)C(F)(F)F)cc2ccccc21)C(F)(F)F
[1]
  inhibition: 4.6%
[2]
  inhibition: 1.94%
[3]
  inhibition: -0.64%

## O=S(=O)(c1cccc(F)c1)c1ccc(Nc2ncnc3cc(Br)sc23)cc1Cl
[1]
  inhibition: 3.23%
[2]
  inhibition: 2.8%
[3]
  inhibition: -1.17%

## C=CCNC(CCCCC)c1ccc(OCCOc2ccc(C(CCCCC)NCC=C)cc2)cc1 (centres undefined)
[1]
  inhibition: 0.79%
[2]
  inhibition: 11.9%
[3]
  inhibition: 3.03%

## O=C(NCCCNc1ccnc2cc(Cl)ccc12)c1ccccc1F
[1]
  inhibition: 4.12%
[2]
  inhibition: 3.35%
[3]
  inhibition: 4.23%

## Cc1cccc2nc(-c3ccc(-c4ccc(NC(=O)C5CCN(C)CC5)cc4)cc3)[nH]c12
[1]
  inhibition: 3.08%
[2]
  inhibition: 5.28%
[3]
  inhibition: 1.38%

## CCCCNCc1ccc(-c2nc(CN(Cc3ccc(Cl)c(Cl)c3)C(=O)CN(C)C)cs2)cc1
[1]
  inhibition: 50.3%
[2]
  inhibition: 52.9%
[3]
  inhibition: 8.23%

## CCCCCCN1CCCN(Cc2cccc(C(=O)Nc3ccc(C(C)(C)C)cc3)c2)CC1
[1]
  inhibition: 1.39%
[2]
  inhibition: 0.8%
[3]
  inhibition: 0.65%

## CCOc1c(CNCCCCCCNCc2ccc3ccccc3c2OCC)ccc2ccccc12
[1]
  inhibition: 3.4%
[2]
  inhibition: 4.82%
[3]
  inhibition: 1.99%

## COc1cccc(CCN(Cc2ccccc2-c2ccc(CNC3CC(C)(C)NC(C)(C)C3)cc2)C(=O)NC2CCCCC2)c1
[1]
  inhibition: 0.9%
[2]
  inhibition: 0.87%
[3]
  inhibition: 2.67%

## O=C(c1cccc(Cl)c1)N1CCN(c2ccc([N+](=O)[O-])c(NC3CC3)c2)CC1
[1]
  inhibition: 0.4%
[2]
  inhibition: 2.47%
[3]
  inhibition: 0.25%

## Cc1ccc(CNc2ccc3ncc(-c4cccc(C(=O)NCCN(C)C)c4)n3n2)c(C)c1
[1]
  inhibition: 5.82%
[2]
  inhibition: 5.31%
[3]
  inhibition: 4.49%

## N#Cc1cccc(CN2CCCN(Cc3cccc(C(=O)Nc4ccc(Cl)cc4)c3)CC2)c1
[1]
  inhibition: 0.81%
[2]
  inhibition: 0.19%
[3]
  inhibition: 0.64%

## CN(C)CCCn1cncc1-c1ccc2ncnc(Nc3ccc(OCc4ccccc4)cc3)c2c1
[1]
  inhibition: 4.09%
[2]
  inhibition: 6.87%
[3]
  inhibition: 7.01%

## CC(C)CNC(=O)c1ccnc(-c2ccc(CNC3Cc4ccccc4C3)cc2)c1
[1]
  inhibition: -0.85%
[2]
  inhibition: -0.27%
[3]
  inhibition: -1.63%

## CN(C)CCCOc1ccc(CNCC(C)(C)c2nc(-c3ccc(Cl)c(O)c3)c(-c3ccncc3)[nH]2)cc1
[1]
  inhibition: 3.39%
[2]
  inhibition: 1.89%
[3]
  inhibition: 2.83%

## CCN(CC)CCN(Cc1ccc(-c2ccc(C(F)(F)F)cc2)cc1)C(=O)Cn1c(CCc2c(F)ccc(F)c2F)nc(=O)c2ccccc21
[1]
  inhibition: 0.63%
[2]
  inhibition: 1.87%
[3]
  inhibition: 1.43%

## COc1ccc(Cn2ccc3c4c(N)nc(N)nc4ccc32)cc1
[1]
  inhibition: 97.9%
[2]
  inhibition: 89.3%
[3]
  inhibition: 90.1%

## COc1cccc(C(=O)NC(NC(=S)Nc2ccc(OC)cc2[N+](=O)[O-])C(Cl)(Cl)Cl)c1 (centres undefined)
[1]
  inhibition: -1.36%
[2]
  inhibition: 0.44%
[3]
  inhibition: -2.26%

## CC(C)c1ccc(NC(=O)c2ccc(CN3CCCN(CC4CCCCC4)CC3)cc2)cc1
[1]
  inhibition: 3.95%
[2]
  inhibition: 2.01%
[3]
  inhibition: 5.69%
